Rows were chosen to be rich in hits. Some 1.8% of all compounds tested hit in one or more screens of this group.
m5-HT2A agonist: agonists of mouse serotonin 5-HT2A receptor (HTR2A); activation, % at 7.6 µM; P35363; CHO-K1 mHTR2A beta-arrestin complementation, luminescence; percent of 30 µM serotonin response; hit rate 0.66% among 360,000;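 active = activation above a run cutoff, the mean activation of all tested compounds plus 3 SD, cut at about 14% in these data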
Target sequence (P35363 whole entry, looked up): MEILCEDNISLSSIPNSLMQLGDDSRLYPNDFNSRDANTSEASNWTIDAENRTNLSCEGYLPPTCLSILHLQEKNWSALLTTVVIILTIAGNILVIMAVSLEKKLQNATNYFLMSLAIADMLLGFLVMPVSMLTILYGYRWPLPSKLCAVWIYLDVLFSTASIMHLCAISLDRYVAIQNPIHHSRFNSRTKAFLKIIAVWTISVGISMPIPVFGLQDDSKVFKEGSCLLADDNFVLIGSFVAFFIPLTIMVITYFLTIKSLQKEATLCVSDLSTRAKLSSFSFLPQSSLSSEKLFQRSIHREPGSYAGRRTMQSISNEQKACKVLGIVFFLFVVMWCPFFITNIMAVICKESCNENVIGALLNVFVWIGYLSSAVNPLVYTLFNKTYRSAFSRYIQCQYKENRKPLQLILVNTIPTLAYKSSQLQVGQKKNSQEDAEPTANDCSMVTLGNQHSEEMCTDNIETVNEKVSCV
bovine MsrA act: bovine methionine sulfoxide reductase A activation. purified bovine MsrA, absorbance read-out. activation, % at 10.6 µM. hit rate 0.3% among 360,000. AID 602163; in the data active = activation above about 7.5%
MsrA inh: inhibits bovine methionine sulfoxide reductase A; hit rate 0.75% among 360,000; AID 651718; purified bovine MsrA, absorbance read-out; inhibition, % at 15.5 µM; in the data active = inhibition above about 4.5%
NPR2 activator: GC-B (human) receptor activation | P20594 | HEK293-GC-B cells, CNP EC30, cGMP TR-FRET; 0% at EC30 CNP, 100% saturating CNP | activation, % at 10 µM | hit rate 0.11% among 370,000;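 active = activation at 10 µM reaching about 35% in either raw or pattern-adjusted values, limit read from the data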
GC-A act: GC-A (human) enzyme activation. P16066. HEK293 GC-A cells, cGMP TR-FRET, EC30 ANP; 0% at EC30 ANP, 100% saturating ANP. activation, % at 10 µM. hit rate 0.14% among 370,000; in the data active = activation above about 40%
MsrA act confirm: confirmation of bovine methionine sulfoxide reductase A activators | shares compounds with bovine MsrA act | purified bovine MsrA, absorbance read-out | AID 602270 | activation, % at 10.6 µM | hit rate 12% among 1,000; in the data active = activation above about 4%;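 also: enzyme coupled to thioredoxin and thioredoxin reductase with NADPH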
A number is an active result; - = inactive; . = no result given.

SMILES	m5-HT2A agonist	bovine MsrA act	MsrA inh	NPR2 activator	GC-A act	MsrA act confirm
Cc1ccc([N+](=O)[O-])cc1S(=O)(=O)NCCc1cn2ccccc2n1	-	-	-	-	-	.
C=CCn1c(SCCN2CCCC2)nc2c([nH]c3ccccc32)c1=O	-	8.4	-	-	-	-
CCCCNC(=O)C[C@@H]1C[C@]2(C(=O)OCC)CCC3=C2N(CCC3)C1=O	.	.	.	-	-	.
O=C1C(=O)N(Cc2ccc(-c3ccc(F)nc3)cc2)c2ccc(OC(F)(F)F)cc21	.	.	.	-	-	.
O=C1Nc2c(Cl)cc(Cl)cc2C1=O	-	11	-	-	-	7.0
Oc1ccccc1N=N/C(=N/Nc1ccccc1O)c1ccccc1	-	-	-	-	-	.
O=C(CCCn1c(=S)[nH]c2cc3c(cc2c1=O)OCO3)N1CCN(c2ccccn2)CC1	-	18.5	-	-	-	-
CCOCCC(=O)Nc1ccc2c(c1)c(=O)n(C)n2-c1ccccc1F	-	10	-	-	-	-
COC(=O)Nc1nnc(COc2ccccc2)s1	-	8.9	-	-	-	-
CCN1CCN(c2cc(C)c3cc(NC(=O)CCC(=O)Nc4ccc(OC)c(OC)c4)ccc3n2)CC1	-	-	-	-	-	.
COc1ccccc1NC(=S)NC(=O)C1CC1	-	-	-	-	-	.
Cc1cccc(OC(=O)n2c(=S)oc3cc(Cl)ccc32)c1	-	9.8	-	-	-	-
O=C(O)c1ccccc1NS(=O)(=O)c1cccc(-n2sc3ccccc3c2=O)c1	-	7.7	-	-	-	-
COc1ccc(S(=O)(=O)NC(CC(=O)NCCc2ccc(OC)c(OC)c2)C(C)C)cc1 (stereo not given)	-	13.3	-	-	-	-
COc1ccc(C2=Nn3c(nnc3C3CCCCC3)SC2)cc1	.	.	.	-	-	.
COc1ccc(/C=N/Nc2cc(C)nc(NS(=O)(=O)c3ccc(C)cc3)n2)cc1	-	-	-	-	-	.
CCOC(=O)[C@@]12CN(C(=O)OC(C)(C)C)CC=C1N(Cc1ccc(OC)cc1)C(=O)[C@H]2CC(=O)N1CCN(C(=O)c2ccco2)CC1	.	.	.	-	-	.
O=C(Nc1c(-c2ccc(F)cc2)nc2ncccn12)c1ccc(F)cc1	.	.	.	-	-	.
CC1CC(C)CN(CCCNC(=O)CCNC(=O)Cn2ccc3ccccc3c2=O)C1 (stereo not given)	-	7.7	-	-	-	-
CCOC(=O)[C@]12CCCCC/C=C\1N(CCc1ccc(Cl)cc1)C(=O)[C@H]2CC(=O)N1CCN(C(=O)C2CC2)CC1	.	.	.	-	-	.
Cc1oc2c(c1C(=O)O)C(=O)c1ccccc1C2=O	-	8.4	-	-	-	-
CCCCn1c(C)cc(/C=C(\C#N)C(=O)O)c1C	-	-	-	-	-	.
Cc1nn(CC(=O)NCCCN2CCOCC2)c(C)c1[N+](=O)[O-]	-	14.4	-	-	-	-
COC(=O)[C@]12C[C@H](CC(=O)NCC34CC5CC(CC(C5)C3)C4)C(=O)N(Cc3ccccc3)C1=C[C@H](COCc1ccccc1)O[C@@H]2C	.	.	.	-	-	.
S=C(NCc1ccccc1)N1CCc2ccccc2C1	-	9.5	-	-	-	-
SMILES	m5-HT2A agonist	bovine MsrA act	MsrA inh	NPR2 activator	GC-A act	MsrA act confirm
CCN(CC)c1ccc(C2=NNC(=O)CC2C)cc1[N+](=O)[O-] (stereo not given)	-	-	-	-	-	.
CC(=O)N(C)c1ccc(N=Nc2c(C)[nH]n(-c3ccccc3)c2=O)cc1	-	8.0	-	-	-	-
COc1ccc(-n2cc(CN3CCC(OC)CC3)c(-c3cccc(F)c3)n2)cc1	-	8.2	-	-	-	-
S=C(c1ccc(-c2ccc(Cl)cc2Cl)o1)N1CCCC1	-	-	-	-	-	.
FC(F)(F)c1cccc(-c2nc3nc(Cl)c(Cl)nc3[nH]2)c1	-	12.0	.	.	.	-
Cc1ccc(Cc2c(-c3ccc(Cl)cc3)nc3ccc(Cl)cn23)cc1	-	-	-	-	-	.
COC(=O)c1ccc(C2=NOC(C)(c3nnc(Cc4ccccc4)o3)C2)cc1 (stereo not given)	-	8.9	-	-	-	-
COC(=O)C1CN(Cc2ccccc2)CCS(=O)(=O)N1Cc1ccc(F)cc1 (stereo not given)	.	.	.	-	-	.
CN1C(=O)[C@@]2(C3=C(CCCC3=O)OC3=C2C(=O)OC2(CCCCC2)C3)c2ccccc21	.	.	-	-	-	.
Nc1oc2ccccc2c1C(=O)Cc1ccccc1O[C@@H]1O[C@H](CO)[C@@H](O)[C@H](O)[C@H]1O	-	13	-	-	-	-

Screening data: PubChem BioAssay, several laboratories
